Source: PubChem BioAssay (NCI)
This is part of a sample that, as a whole, favours compounds with a hit. Of some 83,000 tested, about 20% had one in any assay.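 A percent growth of 40 corresponds to 60% growth inhibition; 0 means no net growth; -100 means all cells died. Active threshold: below 10.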 Activity calls are given as the source filed them.

What was measured:
Experiment in all cases: NCI-60 one-dose screen, 48 h (100 = growth as untreated, 0 = no growth, -100 = all killed)
Conditions in all cases: 10 µM unless noted
NCI-H23 lung = tested on: NCI-H23 lung
NCI-H226 lung = tested on: NCI-H226 lung
NCI-H322M lung = tested on: NCI-H322M lung
HOP-62 NSCLC = tested on: HOP-62 NSCLC
NCI-H460 lung = tested on: NCI-H460 lung
HOP-92 NSCLC = tested on: HOP-92 NSCLC
NCI-H522 lung = tested on: NCI-H522 lung
A549/ATCC NSCLC = tested on: A549/ATCC NSCLC
786-0 renal = tested on: 786-0 renal
COLO 205 colon = tested on: COLO 205 colon
DU-145 prostate = tested on: DU-145 prostate
K-562 leukemia = tested on: K-562 leukemia
MALME-3M melanoma = tested on: MALME-3M melanoma
MDA-MB-231 breast = tested on: MDA-MB-231 breast
RXF 393 renal = tested on: RXF 393 renal
SF-268 CNS = tested on: SF-268 CNS
SF-295 CNS = tested on: SF-295 CNS
SF-539 CNS = tested on: SF-539 CNS
UACC-257 melanoma = tested on: UACC-257 melanoma
M14 melanoma = tested on: M14 melanoma

Measured: growth

O=C(/C=C/C12c3ccccc3C(c3ccccc31)C1C(=O)NC(=O)C12)c1ccc(I)cc1 (stereo not given)
inactive: NCI-H23 lung 59.3% | NCI-H226 lung 88.8% | NCI-H322M lung 65.1% | HOP-62 NSCLC 69.3% | NCI-H460 lung 44.8% | HOP-92 NSCLC 63.7% | NCI-H522 lung 55% | A549/ATCC NSCLC 71.9% | 786-0 renal 64.6% | COLO 205 colon 78.8% | DU-145 prostate 43.2% | K-562 leukemia 24.8% | MALME-3M melanoma 86.1% | MDA-MB-231 breast 64% | RXF 393 renal 46% | SF-268 CNS 49.8% | SF-295 CNS 78.5% | SF-539 CNS 83.3% | UACC-257 melanoma 60.5% | M14 melanoma 74%

CC(=O)O[C@H]1CC[C@]2(C)[C@H]3CC=C4[C@@H]5CC(C)(C)CC[C@]5(C(=O)N5CCN(CCC#N)CC5)CC[C@@]4(C)[C@]3(C)CC[C@H]2C1(C)C
inactive: NCI-H23 lung 45.3% | NCI-H226 lung 48.9% | NCI-H322M lung 53.3% | HOP-62 NSCLC 41.2% | HOP-92 NSCLC 56.7% | NCI-H522 lung 38.9% | A549/ATCC NSCLC 25.6% | 786-0 renal 47.4% | COLO 205 colon 21.1% | DU-145 prostate 57.8% | K-562 leukemia 10% | MALME-3M melanoma 26% | MDA-MB-231 breast 48.5% | RXF 393 renal 74.3% | SF-268 CNS 51.8% | SF-295 CNS 65.5% | SF-539 CNS 16.7% | UACC-257 melanoma 18.1% | M14 melanoma 35.7%
active: NCI-H460 lung -1.52%

COC12C=C/C(=C(/C(=O)OCCSc3ccnn3C)C(=O)CCCCCCCCC3(OC)C=C/C(=C(/C(=O)OCCSc4ccnn4C)C(=O)CCCCCCCC1)O3)O2
inactive: NCI-H322M lung 11.6% | HOP-62 NSCLC 27.9% | DU-145 prostate 23% | SF-268 CNS 16% | UACC-257 melanoma 40.3%
active: NCI-H23 lung -44% | NCI-H226 lung -53.6% | NCI-H460 lung 3.85% | HOP-92 NSCLC -18.9% | NCI-H522 lung -17.3% | A549/ATCC NSCLC 5.51% | 786-0 renal -29.2% | COLO 205 colon -41.7% | K-562 leukemia 1.16% | MALME-3M melanoma -32.2% | MDA-MB-231 breast -11% | RXF 393 renal -79.1% | SF-295 CNS -3.35% | SF-539 CNS -0.264% | M14 melanoma -3.79%

CN1CC(c2ccc(Br)cc2)C(C(=O)c2ccc(Br)cc2)C12C(=O)Nc1ccccc12 (stereo not given)
inactive: NCI-H23 lung 67.7% | NCI-H226 lung 73.5% | NCI-H322M lung 89.9% | HOP-62 NSCLC 69% | NCI-H460 lung 73.3% | HOP-92 NSCLC 70.2% | NCI-H522 lung 58.2% | A549/ATCC NSCLC 59.2% | 786-0 renal 79.2% | COLO 205 colon 76.6% | DU-145 prostate 83.5% | K-562 leukemia 44.8% | MALME-3M melanoma 81.7% | MDA-MB-231 breast 81.7% | RXF 393 renal 69.7% | SF-268 CNS 69.5% | SF-295 CNS 78.5% | SF-539 CNS 90.5% | UACC-257 melanoma 85.5% | M14 melanoma 76%

C=C1SC(=Nc2ccccc2Cl)N(C(=O)c2sc3ccccc3c2Cl)C1(C)C
active: COLO 205 colon -43.8%
inactive: NCI-H23 lung 36.7% | NCI-H226 lung 77.1% | NCI-H322M lung 65.9% | HOP-62 NSCLC 54.8% | NCI-H460 lung 15.1% | HOP-92 NSCLC 53.6% | NCI-H522 lung 91.6% | A549/ATCC NSCLC 43.7% | 786-0 renal 77.8% | DU-145 prostate 94% | K-562 leukemia 20.3% | MALME-3M melanoma 79.6% | MDA-MB-231 breast 50.5% | RXF 393 renal 93.8% | SF-268 CNS 85.2% | SF-295 CNS 27% | SF-539 CNS 54.3% | UACC-257 melanoma 98.4% | M14 melanoma 86.6%

O=C(O)c1cn(C2CC2)c2cc(N3CCN(C(=O)N4CCOCC4)CC3)c(F)cc2c1=O
inactive: NCI-H23 lung 99.5% | NCI-H226 lung 99.3% | NCI-H322M lung 104% | HOP-62 NSCLC 106% | NCI-H460 lung 115% | HOP-92 NSCLC 95.5% | NCI-H522 lung 89.9% | A549/ATCC NSCLC 108% | 786-0 renal 99.8% | COLO 205 colon 110% | DU-145 prostate 115% | K-562 leukemia 114% | MALME-3M melanoma 88.6% | MDA-MB-231 breast 104% | RXF 393 renal 94.6% | SF-268 CNS 97.9% | SF-295 CNS 106% | SF-539 CNS 102% | UACC-257 melanoma 98% | M14 melanoma 102%

CCC(C)(C)c1ccc(Nc2ccc(Nc3ccc(C(C)(C)CC)cc3)cc2)cc1
inactive: NCI-H23 lung 83.1% | NCI-H226 lung 93% | NCI-H322M lung 105% | HOP-62 NSCLC 89.3% | NCI-H460 lung 99.1% | HOP-92 NSCLC 51.1% | NCI-H522 lung 79.9% | A549/ATCC NSCLC 90.4% | 786-0 renal 84.4% | COLO 205 colon 84.7% | DU-145 prostate 93.8% | K-562 leukemia 80.4% | MALME-3M melanoma 97.4% | MDA-MB-231 breast 93.5% | RXF 393 renal 83.4% | SF-268 CNS 98.6% | SF-295 CNS 102% | SF-539 CNS 102% | UACC-257 melanoma 80.3% | M14 melanoma 92.5%

COc1cc(-c2ccc(-c3ccc(C(=N)N)cc3)s2)cc(OC)c1OC
active: COLO 205 colon -41.8% | K-562 leukemia 1.05%
inactive: NCI-H23 lung 84.4% | NCI-H226 lung 82.5% | NCI-H322M lung 73.2% | HOP-62 NSCLC 59.1% | NCI-H460 lung 37.1% | HOP-92 NSCLC 43.4% | NCI-H522 lung 62.4% | A549/ATCC NSCLC 75.4% | 786-0 renal 69.4% | DU-145 prostate 63.6% | MALME-3M melanoma 32.7% | MDA-MB-231 breast 53.2% | RXF 393 renal 80.9% | SF-268 CNS 65.1% | SF-295 CNS 46.2% | SF-539 CNS 47.1% | UACC-257 melanoma 63.5% | M14 melanoma 47.9%
